# CCHFV vOTU inh – CCHFV vOTU protease inhibition; Pep-AMC fluorescence; inhibition, % at 11.5 µM; actives 0.55% (n = 370,000); in the data active means inhibition above about 30%; further: 0% = vehicle wells with enzyme and 100% = no enzyme wells
# Mtb hypoxia inh – reduces hypoxia-regulated biosensor signal in M. tuberculosis | AID 1159583 | actives 0.1% (n = 300,000) | fluorescence inhibition, % (concentration not given with the values) | M. tuberculosis hypoxia-regulated fluorescent reporter, fluorescence; in the data active means fluorescence inhibition mostly above about 23%, no sharp cut-off; inactive means mostly below about 17%
# BJeLR lethal – BJeLR cell viability loss; BJeLR (HRASV12) viability, CellTiter-Glo ATP luminescence, 48 h; inhibition, % (concentration not given with the values); actives 0.17% (n = 300,000); in the data active means inhibition above about 50%
# RN4220 kill – kills Staphylococcus aureus RN4220; S. aureus RN4220 growth, OD600, 16 h; inhibition, % (concentration not given with the values); actives 0.33% (n = 330,000); AID 1259311; in the data active means inhibition above about 85%;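 further: plate controls were untreated cells for no effect and reference antibiotic for full effect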
# RecA intein inh – inhibitors of M. tuberculosis RecA intein splicing; P9WHJ3; cell-free RecA intein splicing, fluorescence; inhibition, % (test concentration not listed); actives 0.75% (n = 290,000); in the data active means inhibition above about 30%;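 further: 0% = vehicle wells and 100% = reference inhibitor control wells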
# Sa ugtP lethal – kills S. aureus RN4220 lacking UgtP; growth inhibition, % (no concentration beside the values); S. aureus RN4220 ugtP deletion, OD600 growth, 16 h; actives 0.54% (n = 330,000); AID 1259309; in the data active means growth inhibition above about 68%;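 further: plate controls were untreated wells for no effect and antibiotic for full effect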
# GFP chromo cs – counter-screen: blocks GFP chromophore formation; shares compounds with RecA intein inh; cell-free GFP chromophore formation, fluorescence; EC50, µM; actives 83% (n = 2,100); AID 434968; call rule not given here
# * marks the source's active call; other numbers are inactive results; . = no result given. Most compounds without a hit are left out; they make up all but 1.6% or so of the library.
SMILES,CCHFV vOTU inh,Mtb hypoxia inh,BJeLR lethal,RN4220 kill,RecA intein inh,Sa ugtP lethal,GFP chromo cs
COC(=O)CC1(c2cccc3ccccc23)C(=O)c2ccccc2C1=O,10,.,8,5,42*,5,6.6*
O=C1C(Cl)=C(N2CCOCC2)C(=O)N1c1cccc(C(F)(F)F)c1,-2,4,-4,3,90*,-6,2.6*
Cc1cc(C)n(C2CC(=O)N(c3ccccc3)C2=O)n1 (configuration not stated),-6,-8,-5,2,4,-1,.
COc1ccc(C(=O)NCC(=O)NN=Cc2cccnc2)cc1OC,.,-7,.,2,.,1,.
CCCC1CCCO[C@@](C(=O)NCCN2CCOCC2)(C(F)(F)F)C1 (some centres not stated),.,18,.,3,.,0,.
C(=N\Nc1nncc2ccccc12)/c1ccccn1,11,.,56*,.,38*,.,10*
C=CCn1c(N)c(C(=O)Nc2cccc(C)c2)c2nc3ccccc3nc21,4,8,1,7,34*,65,24*
O=[N+]([O-])c1ccc2c(c1)C(N1CCOCC1)C(=CCOc1ccc(Cl)cc1Cl)O2 (configuration not stated),.,8,.,1,.,-10,.
C=C1CCN(C(CC(C)C)C(=O)N2CCCC2)S(=O)(=O)c2ccccc21 (configuration not stated),.,13,.,5,.,-8,.
COc1cccc(C(C[N+](=O)[O-])c2c(C)[nH]n(-c3ccccc3)c2=O)c1 (configuration not stated),17,.,-6,.,96*,.,27*
CC(C)CC(NC(=O)c1nc[nH]c1C(=O)NC(CCCCNC(=O)OC(C)(C)C)C(=O)OC(C)(C)C)C(=O)OCc1ccccc1 (configuration not stated),.,-3,.,-4,.,4,.
O=C(OCn1ncc(Cl)c(Cl)c1=O)c1ccccc1Cl,0,12,-44,11,89*,15,5.2*
COc1ccc(CNC(=O)Cn2ncn3c(cc4ccccc43)c2=O)cc1,-15,0,4,5,0,16,.
COc1cc2c(cc1OC)-c1c3c(cc4c1[C@@H](C2)N(C)CC4)OCO3,3,.,-2,.,44*,.,21*
O=c1[nH]ncc(NN=Cc2ccncc2)c1Cl,.,7,.,3,.,3,.
Nc1cccc2c(O)cccc12,-7,-4,-4,14,56*,-18,37*
CCCCN1CC(C)C(CC(=O)NCc2ccccc2)C1=O (configuration not stated),.,11,.,3,.,1,.
O=C1C(Cl)=C(N2CCCCC2)C(=O)C(Cl)=C1c1cnc(N2CCCCC2)s1,.,5,-32,-5,35*,-13,0.45*
O=[N+]([O-])c1ccc(Oc2cccc(Br)c2)c2ccncc12,7,.,-2,0,53*,21,17*
CC1CCCN(C2=C(Cl)C(=O)N(c3cccc(Cl)c3)C2=O)C1 (configuration not stated),-7,-5,-10,4,70*,1,8.7*
CSc1nc(-c2ccc(Cl)cc2)nn1C(=O)c1ccco1,1,3,2,15,38*,5,>38
Cc1cccc(CSc2nc3c(c(-c4cccs4)c2C#N)CN(C)CC3)c1,1,9,3,0,61*,24,25*
Cc1ccc(Nc2ncnc3c2oc2ccccc23)cc1,-3,21,3,3,-2,-14,.
O=[N+]([O-])/C(C(Cl)=C(Cl)Cl)=C(/Sc1ccccc1)N1CCCCC1,-9,1,-2,5,34*,3,>38
O=C1C=C(c2cc3ccccc3s2)CC(c2ccc(F)cc2)C1 (configuration not stated),.,8,.,-2,.,-3,.
SMILES,CCHFV vOTU inh,Mtb hypoxia inh,BJeLR lethal,RN4220 kill,RecA intein inh,Sa ugtP lethal,GFP chromo cs
O=C(NC1CC1)C1=CC(C2CCCCC2)CC(OCc2ccc(CO)cc2)O1 (configuration not stated),.,20,.,7,.,2,.
CCOC(=O)C1C2COc3ccc(OC)cc3C2N2C(=O)c3cc(C)ccc3NC(=O)[C@@]12C (some centres not stated),.,1,.,3,.,3,.
O=C(Nc1ccc(Cl)c(Cl)c1)Nc1ccccc1NS(=O)(=O)c1cccs1,4,-3,-3,-6,31*,-18,>38
COc1ccc(OC)c(C2C(C#N)=C(N)Oc3c2c(C)nn3-c2cccc(Cl)c2)c1 (configuration not stated),27,3,0,-1,37*,0,38*
CC1(C)c2[nH]c3ccccc3c2CC2C(=O)N(c3cc(F)ccc3F)C(=O)N21 (configuration not stated),.,-1,.,5,.,0,.
O=C1c2cc(F)ccc2-n2c1nc1ccccc1c2=O,29,.,8,.,94*,.,>38
O=c1[nH]cnc(O)c1C(c1ccc(Br)cc1)c1c(O)nc[nH]c1=O,2,3,7,-1,2,1,.
COc1ccc(C2C=CCN(S(=O)(=O)C=Cc3ccccc3)CC(=O)N2Cc2ccc(F)cc2)cc1 (configuration not stated),.,-11,.,2,.,1,.
COC(=O)c1ccc(C23CC4(C2)C(CN(C)C4c2ccccc2)C3c2ccc(Cl)nc2)cc1 (configuration not stated),.,2,.,-1,.,-2,.
Cc1ccc(S(=O)(=O)N2C[C@H]3C(=O)C[C@@H](c4ccc(Cl)cc4)N(S(=O)(=O)c4ccc(C)cc4)[C@H]3C[C@H]2c2ccc(Cl)cc2)cc1,6,.,.,.,.,.,.
CCOC(=O)c1ccc(NC2=CC(=O)C(=O)c3ccccc32)cc1,11,3,2,-11,42*,-30,2.7*
Cc1cc(=O)oc(C)c1C(=O)O,-4,3,-7,2,-1,14,.
CC(C)(C)c1[nH]nc2c1C(c1ccco1)C(C#N)=C(N)O2 (configuration not stated),-9,6,-6,1,41*,19,2.8*
N#CC(=Cc1c(N(Cc2ccccc2)Cc2ccccc2)nc2ccccn2c1=O)C(N)=O,.,-5,.,9,.,1,.
COc1ccc(C2NC(=O)NC3=C2CCc2ccccc23)cc1 (configuration not stated),.,.,17,3,47*,1,33*
CCOc1ccc(S(=O)(=O)NCc2cccnc2)cc1C,-3,23,4,2,40*,8,>38
CC(C)C(=O)N1CCN(c2ccc(NC(=O)c3ccc([N+](=O)[O-])o3)cc2Cl)CC1,-2,.,.,47,.,56,.
CCOC(=O)[C@]12CCCC=C1N(Cc1ccco1)C(=O)[C@H](CC(=O)NCc1cccs1)C2,7,.,.,.,.,.,.

# Bioassay records (PubChem BioAssay)
